Results on five compounds are retold here after PubChem BioAssay.

The target in one assay is Albumin (Bos taurus) (UniProt P02769). Kind of assay: compounds binding labelled BSA control protein – biochemical, small-molecule microarray, Alexa647 label, 635/667 nm fluorescence, artefact control for SMM control protein annotation, profiling panel (AID 1118).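 Further: score merges 667 nm emission intensity and signal-to-noise per printed compound spot.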 The settings on record: BSA-A647 binding, fluorescence 635 nm, higher = more signal.
A short description of assay [1]: probe aXIP binding to arrayed compounds – biochemical, NeuroSMM set, 635/667 nm fluorescence, primary screen (AID 1119).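 Further: probe is the protein aXip251-270 applied at 1 µg/mL to compound-printed slides; binding of probe to printed compounds measured as 667 nm fluorescence plus signal to noise.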 The settings on record: small-molecule microarray, higher = more signal, called active from +8 up or from −8 down.
A short description of assay [2]: probe aNOTCH3 binding on compound microarray – biochemical, small-molecule microarray, 635/667 nm fluorescence, primary screen (AID 1120).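 Further: probe is a biotin-tagged antibody raised against NOTCH3 rather than NOTCH3 protein; score merges spot fluorescence near 667 nm with spot signal to noise.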 The note with it: higher = more signal.
A short description of assay [3]: probe aNOTCH2 binding on compound microarray – biochemical, small-molecule microarray, 635/667 nm fluorescence, primary screen (AID 1121).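 Further: score merges feature fluorescence read at 667 nm with its signal to noise.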 The note with it: higher = more signal.
Assay [4] concerns the target Carbonic anhydrase 2 (Homo sapiens) (UniProt P00918). Kind of assay: compounds binding carbonic anhydrase 2 – biochemical, small-molecule microarray, Alexa647-labelled CAII, profiling panel (AID 1122). The note with it: CAII-A647 binding fluorescence, higher = more signal.
Assay [5] can be described thus: COS7 lysate on small-molecule microarray, probe aHis, 635 nm (AID 1123).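 Further: z-score combines 667nm fluorescence intensity with signal-to-noise per printed compound spot.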 The note with it: COS7 cell lysate, fluorescence, higher = more signal.
Assay [6] in a line: probe aLAP1 signal on lysate-treated microarray – cell lysate, small-molecule microarray, COS7 lysate, primary screen (AID 1124).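 Further: lysate comes from COS7 cells expressing LAP1 and is applied at 0.3 µg/mL; score merges spot fluorescence near 667 nm with signal-to-noise over triplicate slides.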 The settings on record: probe aLAP1, fluorescence, higher = more signal.
In a further assay the test system is Sam68 (KHDRBS1). The assay is described as follows: compounds binding KHDRBS1 protein – biochemical, small-molecule microarray, 635 nm fluorescence, primary screen (AID 1125).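 Further: score merges 667 nm channel intensity with signal to noise over triplicate slides.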 The settings on record: higher = more signal.
For assay [7], the system named is Chordin-like protein 2 (CHRDL2). The assay is described as follows: compounds binding chordin-like 2 – biochemical, small-molecule microarray, 635 nm fluorescence, primary screen (AID 1126).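 Further: printed compound slides probed with Chrdl2 protein at 4 µg/mL for 1 h at 4 C; score merges 667 nm emission intensity with signal to noise over three replicate slides.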 The settings on record: fluorescence 635 nm, higher = more signal.
Assay [8] deals with Concanavalin-A (Canavalia ensiformis) (UniProt P02866). The assay is described as follows: compounds binding concanavalin A lectin – biochemical, small-molecule microarray, Alexa647 label, 635 nm, artefact control for SMM control protein annotation, primary screen (AID 1127).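 Further: z combines 667 nm emission intensity with signal-to-noise across three replicate slides.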 The settings on record: ConA-A647 binding fluorescence, higher = more signal.
Assay [9] in a line: compounds binding Alexa647 anti-His antibody – biochemical, small-molecule microarray, 635 nm fluorescence, artefact control for SMM control protein annotation, primary screen (AID 1128).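 Further: score merges feature fluorescence with signal-to-noise for each printed compound spot.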 The note with it: higher = more signal.
For assay [10], the system named is Human papillomavirus type 1a E7 protein (residues 1-88). The assay is described as follows: HPV1a E7 small-molecule binders, primary screen, biochemical, small-molecule microarray, residues 1-88, 635 nm (AID 1129). The settings on record: small-molecule microarray binding, fluorescence 635 nm; higher = more signal.
Assay [11] concerns the target Focal adhesion kinase 1 (Homo sapiens) (UniProt Q05397). The assay is described as follows: PTK2 protein binding on printed compound slides – biochemical, small-molecule microarray, 635/667 nm fluorescence, BSA, DTT, primary screen (AID 1130).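 Further: composite of spot emission at 667 nm and signal to noise over triplicate slides.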 The settings on record: 635 nm fluorescence, higher = more signal.
Assay [12] concerns Fibrinogen (Alexa647-labelled). Kind of assay: Alexa647-fibrinogen binding to printed small molecules – biochemical, small-molecule microarray, 635/667 nm fluorescence, artefact control for SMM control-protein annotation, profiling panel (AID 1131).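 Further: z-score merges 667 nm fluorescence with per-spot signal-to-noise over triplicate slides.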 The note with it: fibrinogen-A647 binding fluorescence, higher = more signal.
For assay [13], the target named is Follistatin (Homo sapiens) (UniProt P19883). The assay is described as follows: FST protein binding to printed compounds – biochemical, small-molecule microarray, 635/667 nm fluorescence, primary screen (AID 1132). The settings on record: 635 nm fluorescence, higher = more signal.
The target of assay [14] is Fibroblast growth factor 2 (Homo sapiens) (UniProt P09038). Kind of assay: basic fibroblast growth factor binding to printed compounds – biochemical, small-molecule microarray, 635/667 nm fluorescence, primary screen (AID 1133). The note with it: FGF2, fluorescence 635/667, higher = more signal.
Assay [15] can be described thus: JC-1 mitochondrial potential readout, lung cancer cells – cell-based, A549, JC-1 fluorescence, basal, 24 h, 100 nL, profiling panel (AID 1138).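 Further: A549 lung adenocarcinoma cells under basal conditions with no added stimulus; test concentration not given here.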 The note with it: higher = more signal.
The test system of a further assay is Lefty1. Kind of assay: Lefty1 protein binding to printed compounds – biochemical, small-molecule microarray, 635/667 nm fluorescence, primary screen (AID 1139). The note with it: fluorescence 635/667, higher = more signal.
In assay [16] the test system is wheat germ agglutinin (Triticum aestivum), Alexa647-labelled. The assay is described as follows: Alexa647-WGA lectin binding to printed small molecules – biochemical, small-molecule microarray, 635/667 nm fluorescence, artefact control for SMM control-protein annotation, profiling panel (AID 1140).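 Further: score merges 667 nm feature emission with signal to noise over triplicate slides.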 The settings on record: WGA-A647 binding, 635 nm fluorescence, higher = more signal.

Assay [17] concerns the target Luciferin 4-monooxygenase (Photinus pyralis) (UniProt P08659). Kind of assay: inhibition of purified Photinus pyralis luciferase – biochemical, luminescence, purified enzyme, 2006 set, primary screen (AID 1141).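 Further: cell-free assay with purified firefly luciferase at 100 ng per well in PBS; test concentration not given here.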 The note with it: purified firefly luciferase, SteadyGlo luminescence, 30 min; higher = more signal, called active from +8 up or from −8 down.

Calls of active or inactive are those of the source.

Sequence of Focal adhesion kinase 1 (Homo sapiens) (Q05397 whole entry, looked up): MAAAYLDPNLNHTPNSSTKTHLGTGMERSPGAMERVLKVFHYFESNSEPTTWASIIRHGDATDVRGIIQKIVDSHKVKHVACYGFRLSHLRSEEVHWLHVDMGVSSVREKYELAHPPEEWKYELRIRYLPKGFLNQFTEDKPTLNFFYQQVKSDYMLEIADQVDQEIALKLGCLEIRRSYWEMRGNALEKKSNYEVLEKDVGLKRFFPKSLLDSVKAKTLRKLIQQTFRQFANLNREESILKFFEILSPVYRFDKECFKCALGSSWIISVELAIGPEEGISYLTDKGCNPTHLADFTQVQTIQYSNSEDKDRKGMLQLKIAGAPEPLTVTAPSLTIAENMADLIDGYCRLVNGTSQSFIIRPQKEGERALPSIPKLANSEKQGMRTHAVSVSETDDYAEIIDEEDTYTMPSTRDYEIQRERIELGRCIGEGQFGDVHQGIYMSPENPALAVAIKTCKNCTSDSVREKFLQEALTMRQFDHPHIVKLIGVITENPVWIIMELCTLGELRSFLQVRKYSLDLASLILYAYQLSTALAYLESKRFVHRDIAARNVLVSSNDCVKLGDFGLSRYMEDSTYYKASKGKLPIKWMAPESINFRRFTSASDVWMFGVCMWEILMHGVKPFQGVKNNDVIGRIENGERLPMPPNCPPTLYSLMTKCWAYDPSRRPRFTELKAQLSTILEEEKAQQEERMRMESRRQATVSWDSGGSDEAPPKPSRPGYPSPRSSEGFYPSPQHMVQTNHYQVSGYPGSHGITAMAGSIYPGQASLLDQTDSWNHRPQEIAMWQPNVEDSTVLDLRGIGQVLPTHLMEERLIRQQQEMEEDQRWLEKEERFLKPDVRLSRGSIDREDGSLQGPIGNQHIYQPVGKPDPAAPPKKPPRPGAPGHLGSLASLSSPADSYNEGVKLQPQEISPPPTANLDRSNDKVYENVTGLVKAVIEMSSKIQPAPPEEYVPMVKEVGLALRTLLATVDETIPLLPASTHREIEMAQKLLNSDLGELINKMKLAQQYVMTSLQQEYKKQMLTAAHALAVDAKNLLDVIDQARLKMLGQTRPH
Sequence of Fibroblast growth factor 2 (Homo sapiens) (P09038 whole entry, looked up): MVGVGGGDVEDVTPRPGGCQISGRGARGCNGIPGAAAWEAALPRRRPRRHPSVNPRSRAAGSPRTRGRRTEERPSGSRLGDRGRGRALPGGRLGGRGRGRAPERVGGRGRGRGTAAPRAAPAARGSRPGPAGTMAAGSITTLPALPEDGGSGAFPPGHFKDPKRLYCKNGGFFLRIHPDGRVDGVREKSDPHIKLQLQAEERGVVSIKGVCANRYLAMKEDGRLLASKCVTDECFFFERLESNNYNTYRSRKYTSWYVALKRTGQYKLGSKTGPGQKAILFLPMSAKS
Sequence of Concanavalin-A (Canavalia ensiformis) (P02866 whole entry, looked up): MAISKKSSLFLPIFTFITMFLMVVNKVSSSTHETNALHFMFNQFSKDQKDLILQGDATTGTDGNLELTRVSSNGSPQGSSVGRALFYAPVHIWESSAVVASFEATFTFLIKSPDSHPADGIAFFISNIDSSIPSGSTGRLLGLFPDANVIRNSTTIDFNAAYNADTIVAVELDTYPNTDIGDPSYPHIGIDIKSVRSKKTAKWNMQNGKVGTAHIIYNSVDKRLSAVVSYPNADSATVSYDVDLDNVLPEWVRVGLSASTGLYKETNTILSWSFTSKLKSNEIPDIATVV
Sequence of Luciferin 4-monooxygenase (Photinus pyralis) (P08659 whole entry, looked up): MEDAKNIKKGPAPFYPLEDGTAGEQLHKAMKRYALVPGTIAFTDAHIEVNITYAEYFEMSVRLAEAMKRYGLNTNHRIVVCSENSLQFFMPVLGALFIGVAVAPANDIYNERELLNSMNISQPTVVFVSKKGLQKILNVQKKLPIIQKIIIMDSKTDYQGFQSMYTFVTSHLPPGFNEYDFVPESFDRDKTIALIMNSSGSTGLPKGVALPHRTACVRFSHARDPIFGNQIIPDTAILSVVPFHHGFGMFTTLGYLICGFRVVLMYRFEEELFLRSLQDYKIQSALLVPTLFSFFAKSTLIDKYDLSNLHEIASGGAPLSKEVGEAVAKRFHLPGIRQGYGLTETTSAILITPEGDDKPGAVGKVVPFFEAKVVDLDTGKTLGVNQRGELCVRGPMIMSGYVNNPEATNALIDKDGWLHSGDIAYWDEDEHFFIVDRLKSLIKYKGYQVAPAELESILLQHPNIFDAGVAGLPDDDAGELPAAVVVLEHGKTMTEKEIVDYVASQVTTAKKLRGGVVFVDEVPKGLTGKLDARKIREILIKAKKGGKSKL
Sequence of Albumin (Bos taurus) (P02769 whole entry, looked up): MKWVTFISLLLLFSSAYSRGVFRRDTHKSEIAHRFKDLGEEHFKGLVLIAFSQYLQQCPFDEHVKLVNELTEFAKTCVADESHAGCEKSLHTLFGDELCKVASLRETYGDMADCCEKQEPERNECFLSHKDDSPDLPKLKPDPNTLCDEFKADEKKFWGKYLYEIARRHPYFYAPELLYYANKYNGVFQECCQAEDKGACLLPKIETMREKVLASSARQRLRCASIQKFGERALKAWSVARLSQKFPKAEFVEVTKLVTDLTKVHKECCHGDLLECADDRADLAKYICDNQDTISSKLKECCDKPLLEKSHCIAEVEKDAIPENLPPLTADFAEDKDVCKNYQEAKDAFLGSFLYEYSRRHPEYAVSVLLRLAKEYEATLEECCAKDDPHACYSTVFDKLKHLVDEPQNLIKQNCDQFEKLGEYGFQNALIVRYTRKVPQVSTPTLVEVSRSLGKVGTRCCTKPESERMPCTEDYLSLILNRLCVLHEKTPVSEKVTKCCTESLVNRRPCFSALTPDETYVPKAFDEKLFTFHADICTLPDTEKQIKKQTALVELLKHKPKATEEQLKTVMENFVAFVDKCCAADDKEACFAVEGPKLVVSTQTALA
Sequence of Follistatin (Homo sapiens) (P19883 whole entry, looked up): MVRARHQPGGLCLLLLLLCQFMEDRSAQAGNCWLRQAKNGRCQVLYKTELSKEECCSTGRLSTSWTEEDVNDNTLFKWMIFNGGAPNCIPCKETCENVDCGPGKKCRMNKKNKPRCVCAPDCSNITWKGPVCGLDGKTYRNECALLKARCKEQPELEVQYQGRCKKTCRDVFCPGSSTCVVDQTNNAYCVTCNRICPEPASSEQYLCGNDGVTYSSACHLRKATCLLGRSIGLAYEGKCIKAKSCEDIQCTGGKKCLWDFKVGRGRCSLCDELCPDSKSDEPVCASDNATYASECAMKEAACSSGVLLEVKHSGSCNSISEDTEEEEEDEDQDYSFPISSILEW

Take `CCCCC(=O)N(CCN1CCOCC1)[C@@H]1CC(C(=O)NCCO)=C[C@H](Oc2c(I)cc(CO)cc2OC)[C@H]1O`: the composite z-score was -0.365 with Albumin (Bos taurus); -0.163 in [2]; -0.185 in assay [3]; -0.142 in assay [4]; -0.463 in assay [5]; -0.265 in assay [6]. For the same compound, the composite z-score in the assay with Sam68 (KHDRBS1) is 0.593; in [7], 0.459; in [8] it was 0.331; in assay [9], 0.438; in assay [10], 0.358; in assay [11], -0.444. Also, the composite z-score is -0.0237 in assay [12]; 0.328 in assay [13]; 0.902 in [14]; 0.612 with Lefty1; 0.0626 in assay [16]. The composite Z-score in assay [1] is -0.18 (inactive). Besides, the z-score was 0.809 in assay [15] and -0.658 (inactive) in [17].
Take `CC(=O)N1CC(C(O)C2C=CC3C(=O)NC(=O)C3N2Nc2ccc(Cl)cc2Cl)c2ccccc21` (stereo not given): the composite z-score is 0.892 in the assay with Albumin (Bos taurus); -0.0077 in assay [2]; 0.108 in assay [3]; 0.693 in [4]; 2.36 in assay [5]; -0.0203 in assay [6]. In addition, the composite z-score was 0.99 in the assay with Sam68 (KHDRBS1); 0.237 in assay [7]; 0.732 in assay [8]; 0.285 in assay [9]; 1.15 in assay [10]; -0.416 in [11]. Moreover, the composite z-score was 0.439 in assay [12]; 0.772 in [13]; -0.0113 in assay [14]; -0.216 in the assay with Lefty1; 1.14 in [16]. The composite Z-score in assay [1] was 0.0413 (inactive). Besides, the z-score in assay [15] was 0.125; in assay [17], -1.4 (inactive).
`C=C(CCCC)/C(=C/C[C@H](OC(C)=O)c1ccc(OCCO)cc1)c1cc(C(=O)OC)ccc1OC`: the composite z-score in the assay with Albumin (Bos taurus) is 0.891; in [2], 0.0297; in assay [3] it was -0.0743; in assay [4], 0.663; in assay [5], 1.49; in assay [6], 0.561. Besides, the composite z-score in the assay with Sam68 (KHDRBS1) was 1.17; in assay [7] it was -0.15; in assay [8], 0.366; in assay [9], 0.124; in assay [10] it was 1.04; in assay [11] it was 0.667. The composite z-score in assay [12] was 0.046; in assay [13], 0.935; in assay [14], 0.103; with Lefty1, 0.929; in [16], 0.775. Besides, the composite Z-score in assay [1] is 0.414 (inactive). For the same compound, the figures for the z-score in [15] and in assay [17] were 1.78 and -1.69 (inactive), respectively.
As to `O=C(NCCN1CCOCC1)[C@@H]1c2ccccc2C(=O)N(Cc2ccccc2)[C@H]1c1ccc(CO)cc1`, the composite z-score in the assay with Albumin (Bos taurus) was 0.16; in assay [2], -0.272; in [3], -0.116; in assay [4], 0.688; in assay [5], 0.392; in [6], -0.274. Also, the composite z-score is -0.673 in the assay with Sam68 (KHDRBS1); -1.38 in [7]; 0.581 in assay [8]; -0.87 in assay [9]; -0.611 in assay [10]; -0.668 in [11]. In addition, the composite z-score is 0.143 in assay [12]; 0.321 in [13]; -0.447 in [14]; -0.665 in the assay on Lefty1; -0.3 in assay [16]. Further, in assay [1], the composite Z-score was 0.283 (inactive). Besides, the z-score is 0.829 in assay [15] and 1.36 (inactive) in assay [17].
With `COCCOC(=O)N1C(=O)[C@@]2(c3cc(C#CC4(O)CCCCCC4)ccc31)[C@H](C(=O)N1CCN(c3ncccn3)CC1)[C@H]1C(=O)O[C@H](c3ccccc3)[C@H](c3ccccc3)N1[C@@H]2c1ccccc1OCCO`, the composite z-score with Albumin (Bos taurus) is -0.22; in [2], 0.22; in assay [3] it was -0.0826; in assay [4], 0.384; in [5], 0.506; in assay [6], -0.176. The composite z-score in the assay with Sam68 (KHDRBS1) turned out to be 1.26; in assay [7] it was 0.902; in assay [8], 1.13; in [9] it was 1.29; in [10], 1.18; in assay [11], 1.1. Further, the composite z-score stood at 0.821 in [12]; 1.28 in assay [13]; 1.37 in assay [14]; 0.883 with Lefty1; 0.321 in assay [16]. For the same compound, the composite Z-score in assay [1] was 0.572 (inactive). The z-score in assay [15] was -1.04; in [17] it was -0.348 (inactive).
